Experimental data as given in ChEMBL document CHEMBL4513216, “Probing the Open Global Health Chemical Diversity Library for Multistage-Active Starting Points for Next-Generation Antimalarials” (ACS Infect Dis, 2020).
Among all 69,000 compounds or so, about 8,600 (12%) showed an effect of 50% or more. The sample as a whole holds a higher share of strong results than the screen did.

Tested on: Plasmodium berghei
Test: Screen against P. berghei liver stage (PbLuc), transformed with Luciferase, at 10uM
Type: functional, HepG2
Conditions: tested at 10 uM

| SMILES | INHIBITION [%] |
| --- | --- |
| CN(C)c1cc(C(=O)N2CCN(c3cc(C#N)ccn3)CC2)ccn1 | -8.95 |
| COc1cc(C2CC(=O)c3c(O)cc(O)cc3O2)ccc1O (stereo not given) | -17.1 |
| Cc1nc2ccccc2nc1CN1CCOC(Cn2cccn2)C1 (stereo not given) | 26.5 |
| O=C(c1ccccc1)N1CCOC2CNCC[C@H]21 (stereo not given in full) | 28.5 |
| CCC(=O)N1CCCC(C(=O)c2cnn(-c3ccc(F)cc3)c2N)C1 (stereo not given) | 56.3 |
| O=C(NCCNc1ncccn1)N1CCCC1c1ccncc1 (stereo not given) | 11.8 |
| CC1(c2[nH]ncc2C(N)=O)CCN(c2ncccn2)CC1 | 26.3 |
| COc1cc(C(=O)N2CCC(O)(CN3CCOCC3)C(C)(C)C2)ccn1 (stereo not given) | 7.93 |
| Cc1cc(C)c(C#N)c(N2CCC3(CCCN(CCO)C3=O)C2)n1 (stereo not given) | -17.2 |
| NC(=O)C(CNC(=O)CCc1ccsc1)Cc1ccc(F)cc1 (stereo not given) | 13.1 |
| Cc1nn(C)cc1-c1cc(C(F)F)nc(NC2CCCCC2)n1 | 26.9 |
| CNC(=O)c1nc(CC(=O)Nc2ccc3cc[nH]c3c2)no1 | 30.5 |
| Cc1ccnc(OC[C@]23COC[C@H]2CN(C(=O)c2cnccn2)C3)n1 | 32.2 |
| CCOCC(=O)NC1(c2cccc(Br)c2)CC1 | 45.1 |
| CO[C@H]1CCN(C(=O)c2ccc3[nH]nnc3c2)C[C@@]12CCCO2 | 5.34 |
| COc1ccccc1N1CCC(CNS(=O)(=O)c2cccs2)C1 (stereo not given) | 6.31 |
| Cc1csc(CNCc2c(C)nn(C)c2N2CCOCC2)n1 | -19.7 |
| Cc1ccc(-c2nc(CN3CCCC3Cn3cc(C)cn3)no2)cc1 (stereo not given) | 51.3 |
| O=C(c1noc2c1CCCC2)N1CCCC(c2nccs2)C1 (stereo not given) | 13.7 |
| Cc1cnn(C2CN(CC(O)Cn3cccn3)C2)c1 (stereo not given) | 36.6 |
| CCOC(=O)c1nc(CC(=O)Nc2ccccc2)no1 | 45.5 |
| CN(Cc1nnc(C2CC2)n1C)C(=O)c1ccnc(OC2CCC2)c1 | -13.4 |
| N#Cc1ccc(S(=O)(=O)NC(=O)C2CC2)c(C(F)(F)F)c1 | 54.9 |
| CCC1CN(C)c2ccccc2CN1C(=O)CCn1cncn1 (stereo not given) | 44 |
| Cc1ccc(C(NCC(=O)N2CCNC(=O)C2)C(F)(F)F)cc1 (stereo not given) | 18.3 |
| O=C(CCc1ccccn1)NC1CCCN(C2Cc3ccccc3C2)C1 (stereo not given) | 51.1 |
| CCN(C(=O)c1ccc2nnc(C3CCN(C(C)=O)C3)n2c1)C(C)C (stereo not given) | 50.3 |

| SMILES | INHIBITION [%] |
| --- | --- |
| O=C(N1CCOCC1)[C@@]12CCO[C@@H]1CCN(CC1CCC1)C2 | 22.2 |
| O=C1CC(c2ccccc2F)c2c(n(C3CCCC3)[nH]c2=O)N1 (stereo not given) | 68.5 |
| CCc1nc(CCNc2ccc(S(N)(=O)=O)cc2C#N)cs1 | 42.4 |
| Cc1ncc(CN(C)C(=O)Nc2cccc(CN3CCOC3=O)c2)s1 | 52.8 |
| Cc1nc2ccccn2c1CC(=O)N[C@@H]1CCC[C@@H](N2CCCC2)[C@@H]1O | -29.8 |
| CN(Cc1cccnc1)CC1CC12CCCC2 (stereo not given) | 60.9 |
| O=C(NC1CCC1)[C@H]1C[C@H]2CN(CC3CC3)C[C@@H]1O2 | 65.3 |
| CNc1ccc(CC2CCCN(Cc3c[nH]cn3)C2)nn1 (stereo not given) | 36.9 |
| COc1cc(CN2CCCCCC2c2cccs2)cc(OC)c1O (stereo not given) | 50.8 |
| Cc1ccoc1C(=O)N1C[C@H](OCc2cccnc2)[C@H]2OCCC[C@H]21 | 33.4 |
| O=C(COC[C@@]12CCC[C@@H]1CN(C1CCC1)C2)N1CCCC1 | 27.6 |
| Cc1cc2c(N3CCC(N(C)CCc4cnn(C)c4)CC3)ncnc2s1 | 51.2 |
| O=C(c1cc(-n2cccn2)ccn1)N1CCOc2ncccc21 | 30.5 |
| Cc1ccc(S(N)(=O)=O)cc1C(=O)NC1CCN(C2CC2)CC1 | -10.9 |
| Cc1ccc(-c2nc(CNC3CCc4ncnn4C3)co2)cc1 (stereo not given) | 12.7 |
| O=S1(=O)c2cnccc2OC(COc2ccccc2)CN1CC1CC1 (stereo not given) | 22.2 |
| CN(Cc1ncc(-c2ccccc2C(=O)O)s1)c1ncccn1 | 12 |
| Cc1cccc(N2CCC3(CCN(Cc4ccccn4)CC3)CC2)n1 | 15.3 |
| CNC(=O)CN1CCO[C@H]2CN(C(=O)C3CC3)C[C@H]21 | -8.85 |
| CC(C)NC(=O)N1C[C@@H]2C[C@H](C(=O)NCc3ccccc3)[C@H](C1)O2 | 18.2 |
| COc1ccc(CNC(=O)CCc2c(C)noc2C)cc1F | -4.93 |
| Cc1cnc(C(=O)N2C[C@@H]3CN(CC4CCCC4)CCO[C@@H]3C2)cn1 | 13.6 |
| CC1CCCCN1c1nc2c(c(=O)[nH]1)CCN(Cc1ccccc1O)C2 (stereo not given) | 23.4 |
| O=S(=O)(c1cccs1)N1CC[C@H](O)[C@@H]1Cc1ccncc1 | 28.4 |
| CS(=O)(=O)NC1CC2(CCN(CC3CC3)CC2)Oc2ccccc21 (stereo not given) | 19.4 |
| CC(C)(C)CC(NC(=O)N1CCS(=O)(=O)CC1)C(F)(F)F (stereo not given) | -47.8 |
| Cn1cccc1C(=O)N1CC[C@H]2C[C@@H](c3ccncn3)O[C@@H]2C1 | 41.5 |

| SMILES | INHIBITION [%] |
| --- | --- |
| CCN1CC2(CNCCN(C(=O)Nc3ccccc3)C2)CC1=O (stereo not given) | -80 |
| COc1ccccc1S(=O)(=O)N1CCN(C)[C@@H]2CS(=O)(=O)C[C@@H]21 | 39.6 |
| O=C(c1ncccn1)N1C[C@H]2CCC[C@@]2(COCc2cccnc2)C1 | 45.5 |
| CCc1nc(CN2CCN(CC(O)c3ccccc3)CC2)no1 (stereo not given) | 42 |
| COc1ccccc1OCCCc1cc(C)nc(N)n1 | -16.7 |
| CCc1noc(C2CC(=O)N(CCN(C)C)C2)n1 (stereo not given) | 35.1 |
| CC(C)(C)NC(=O)CN1CCCNCC1 | 74.9 |
| CN(Cc1cc(C(C)(C)C)n[nH]1)C(=O)c1c[nH]nc1-c1cccc(F)c1 | 30.4 |
| CCOC(=O)CSc1nnc([C@@H](N)C(C)C)o1 | 2.49 |
| CN(C)CCOCc1cncc2c1CCN(C1CCOC1)C2 (stereo not given) | -2.27 |
| CN(C)CCOCC1CN(Cc2cccs2)Cc2ccnn2C1 (stereo not given) | 33.4 |
| CC(CCc1cccc(F)c1)NC(=O)NCc1ncnn1C (stereo not given) | 56.4 |
| Oc1cccc(CN2CCN(c3nccc(CCC(F)(F)F)n3)CC2)c1 | 74.7 |
| COc1ccc(-n2nnc(C(=O)NC(C)C)c2C2CC2)cc1 | 40.1 |
| O=C(c1cccc(N2CCCC2=O)c1)N1CCCC(n2cccn2)C1 (stereo not given) | -21.35 |
| Cc1cc(N(C)CCCn2cccn2)nc(N)n1 | 75.2 |
| CC(C)c1cc(COCCC(=O)O)no1 | 44.1 |
| COc1ccc2c(c1)CCCN2C(=O)NC1CCCCNC1=O (stereo not given) | 44.3 |
| CC(C)c1nnc2n1CCN(CCC(=O)N1CCc3ccccc31)C2 | 13.7 |
| CCN(CC)C(=O)[C@@H]1C[C@@H](N)CN1c1nc(N(C)C)nc(C)c1C | 62.6 |
| CC(Cn1ccnc1)NC(=O)N1CCN(Cc2ccncc2)CC1 (stereo not given) | 13.03 |
| O=C1CC2(CCN(C(=O)c3ccccn3)CC2)Oc2c(Cl)cc(Cl)cc21 | 4.57 |
| CCCn1ncc(-c2ccnc(NC3CCSC3)n2)c1C (stereo not given) | 49.9 |
| CCCNC(=O)NC(=O)CNC(C)(C)c1ccc2c(c1)OCCO2 | -4.94 |
| CCOc1ccccc1C(C(=O)O)N(C)Cc1nnc(C)o1 (stereo not given) | -0.614 |
| CCn1ccc(C(=O)N2CCCC2(C)c2nc(C)cc(N(C)C)n2)n1 (stereo not given) | -4.51 |
| CNC(=O)N1CCN(C(=O)N(C)C)CC2(CC(=O)N(C)C2)C1 (stereo not given) | 26.3 |

| SMILES | INHIBITION [%] |
| --- | --- |
| Cc1occc1C(=O)N1CCC2(CCCN(Cc3cccs3)C2)C1 (stereo not given) | -60.9 |
| Fc1ccc(CN2C[C@@H]3OCCN(CC4CCCO4)[C@@H]3C2)cc1 (stereo not given in full) | 68.4 |
| CC(C)OCCCN(Cc1cnn(C)c1)Cc1ccccn1 | -51.3 |
| CNc1ncc(CN(C)CCN2CCCCC2)cn1 | -61.5 |
| CN(Cc1cccnc1)C1CC2(CCN(C(=O)c3cnccn3)CC2)C1 | 21.7 |
| Cc1noc(C)c1CN1CCN(CCN(C)C)c2ncccc2C1 | 23.3 |
| NS(=O)(=O)c1ccc(NC(=O)CSc2ccc3c(c2)CCC3)cc1 | 66.8 |
| O=C(c1ccsc1)N1C[C@@H]2CCN(C(=O)c3cscn3)[C@@H]2C1 | 27.5 |
| COC[C@H]1CC[C@@H]2[C@@H](CCN2Cc2ccco2)O1 | -6.39 |
| O=C1CN(c2cc(-c3ccccc3F)nc3ccnn23)CCCN1 | 6.11 |
| Cn1cc(NCCOc2ccc(F)cc2)cn1 | 8.09 |
| CC(C)C(C(=O)N1CCC(N(C)c2cccnn2)CC1)n1cncn1 (stereo not given) | 36.9 |
| CC(C)(CO)Nc1c(NCc2ccccn2)c(=O)c1=O | 6.34 |
| CCn1nc(C)c(C(=O)N2C[C@@H](CN(C)CCOC)[C@@H](CO)C2)c1C | 20 |
| CN(Cc1cccs1)C(=O)CN1C(=O)c2cc(Cl)c(Cl)cc2C1=O | 14.8 |
| O=C([C@H]1C[C@@H]2CCN(C3CCOCC3)C[C@H]2O1)N1CCCC1 | 51 |
| CN(Cc1ccco1)Cc1cnc2n1CCN(S(C)(=O)=O)CC2 | 31.9 |
| CN(Cc1noc(C2CC2)n1)C1CCN(CCn2cc(C#N)cn2)C1 (stereo not given) | 37.4 |
| COc1cccc(-c2n[nH]c3c2CN(C(=O)c2cccc(=O)[nH]2)CC3)c1 | 53.8 |
| CCc1ncnc2c1CCN(Cc1nccs1)CC2 | -2.41 |
| Cc1cc(C(=O)NCC(O)c2c(Cl)cccc2Cl)nn1C (stereo not given) | 25.2 |
| COc1cccc(C2SCC(=O)Nc3ccsc32)c1 (stereo not given) | 3.68 |
| COc1cc(CNc2nc(N3CCOCC3)ns2)cc(OC)c1OC | 8.05 |
| COCC(=O)NCC1(COc2cnccn2)C[C@@H](O)[C@@H](O)C1 (stereo not given in full) | 7.31 |
